Data as given in PubChem BioAssay (NCI).
Compounds without any hit were thinned out: in the full panel of roughly 83,000, 20% have a hit.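 Percent growth is the endpoint: 0 to 100 indicates growth inhibition (40 means 60% inhibition), 0 means no net growth, and negative values indicate cell death.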 Unmarked numbers belong to inactive results. Active and inactive are the calls of the source. Rule for the calls: active = growth percent below 10; inactive = the rest.

Tests used:
Assay in all cases: NCI-60 one-dose screen, 48 h (100 = growth as untreated, 0 = no growth, -100 = all killed)
NCI-H23 lung = conditions: 10 µM unless noted
NCI-H226 lung = conditions: 10 µM unless noted
DU-145 prostate = conditions: 10 µM unless noted
MDA-MB-231 breast = conditions: 10 µM unless noted
SF-268 CNS = conditions: 10 µM unless noted
M14 melanoma = conditions: 10 µM unless noted
HCT-15 colon = conditions: 10 µM
HT29 colon = conditions: 10 µM unless noted
PC-3 prostate = conditions: 10 µM unless noted
UACC-62 melanoma = conditions: 10 µM unless noted
SK-MEL-28 melanoma = conditions: 10 µM unless noted
OVCAR-8 ovarian = conditions: 10 µM unless noted
OVCAR-5 ovarian = conditions: 10 µM unless noted
SK-OV-3 ovarian = conditions: 10 µM unless noted
OVCAR-3 ovarian = conditions: 10 µM unless noted
NCI/ADR-RES ovarian = conditions: 10 µM unless noted
SW-620 colon = conditions: 10 µM unless noted
MCF7 breast = conditions: 10 µM unless noted
KM12 colon = conditions: 10 µM unless noted
LOX IMVI melanoma = conditions: 10 µM unless noted

SMILES | growth (NCI-H23 lung) | growth (NCI-H226 lung) | growth (DU-145 prostate) | growth (MDA-MB-231 breast) | growth (SF-268 CNS) | growth (M14 melanoma) | growth (HCT-15 colon) | growth (HT29 colon) | growth (PC-3 prostate) | growth (UACC-62 melanoma) | growth (SK-MEL-28 melanoma) | growth (OVCAR-8 ovarian) | growth (OVCAR-5 ovarian) | growth (SK-OV-3 ovarian) | growth (OVCAR-3 ovarian) | growth (NCI/ADR-RES ovarian) | growth (SW-620 colon) | growth (MCF7 breast) | growth (KM12 colon) | growth (LOX IMVI melanoma)
CC(C)[C@]12O[C@H]1[C@@H]1O[C@]13[C@]1(O[C@H]1C[C@H]1C4=C(CC[C@@]13C)C(=O)OC4)[C@@H]2OC(=O)OC(C)(C)C | -28% (active) | 12.6% | 8.08% (active) | 21.8% | -2.29% (active) | -75.7% (active) | 8.8% (active) | 1.27% (active) | 19.8% | -51.4% (active) | -1.69% (active) | 16.8% | 24.4% | 43.6% | 5.42% (active) | -2.52% (active) | 1.09% (active) | 18.5% | 2.1% (active) | –
CC1(C)N=C(N)N=C(N)N1c1ccc(OCCCCNC(=O)c2ccc(S(=O)(=O)F)cc2)c(Cl)c1 | 68.1% | 117% | 55% | 105% | 40.7% | 70.1% | 94.9% | 27.6% | 23.4% | 44.1% | 96% | 32.7% | 56.2% | 101% | 119% | 109% | 35.1% | 34.7% | 66.5% | 25.7%
FC(F)=C(F)c1ccccc1 | 103% | 113% | 108% | 115% | 111% | 96.7% | 107% | 104% | 104% | 107% | 102% | 104% | 112% | 97.5% | 114% | 106% | 109% | 96.9% | 102% | 88.6%
Cc1ccc(C[As+](c2ccccc2)(c2ccccc2)c2ccccc2)cc1 | -11.1% (active) | 8.52% (active) | 23.8% | 10.6% | 24.1% | 4.54% (active) | 75.9% | -3.93% (active) | 7.95% (active) | 8.38% (active) | 37.2% | 9.13% (active) | 31.8% | -4.76% (active) | 13.9% | 99.2% | 11.9% | 9.14% (active) | 3.2% (active) | -26.6% (active)
CC(N)Cc1ccc(O)cc1 (stereo not drawn) | 108% | 99.2% | 112% | 106% | 99.4% | 99.9% | 113% | 98.4% | 98.8% | 105% | 124% | 101% | 104% | 105% | 108% | 103% | 103% | 100% | 107% | 99.2%
C[As](=O)(O)c1ccc(C(=O)O)cc1 | 110% | 99.7% | 109% | 102% | 110% | 104% | 99.2% | 108% | 97.9% | 101% | 106% | 101% | 115% | 106% | 121% | 108% | 105% | 100% | 111% | 115%
C[C@@H]1O[C@@H](O[C@H]2CC[C@@]3(C)[C@H](CCC4[C@@H]3C(O)C[C@]3(C)[C@@H](c5ccc(=O)oc5)CC[C@]43O)C2)[C@H](O)[C@H](O)[C@H]1O (stereo partly drawn) | -78.5% (active) | -84.2% (active) | -70.1% (active) | -63.7% (active) | -63.1% (active) | -70.7% (active) | -74.5% (active) | -90.4% (active) | -33.3% (active) | -89.6% (active) | -96.1% (active) | – | -92% (active) | -95.6% (active) | -46.7% (active) | -66.8% (active) | -79% (active) | -59.4% (active) | -94.2% (active) | -55.8% (active)
Cc1cc(N(CCCl)CCCl)ccc1C=Nc1ccc2ccccc2c1 | 60.8% | -49.7% (active) | 71.5% | 92% | 72.3% | 88% | 79.7% | 92% | 77.2% | 28.4% | 102% | 72.7% | 24.4% | 80.9% | 85.7% | 71.2% | 84.9% | 40% | 87.6% | 82.8%
